Source: PubChem BioAssay (Tox21)
Results filed as inconclusive are left out. Activity calls are given as the source filed them. Calls come from the whole dose curve; as a rule, active = well fitted curve in the direction sought with a large enough effect in the repeat runs; inconclusive = weak or mixed curves; inactive = no such curve, though single readings can be large; an effect the other way counts as inactive or inconclusive.

Experiments:
[1] = A CellTox Green Cytotoxicity Assay to monitor cytotoxicity in HEK293 cells - 40 hour (AID 1224871); note: nearly all actives have a fitted effect of over 45% in size
In short: (§1)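 Cells (HEK293, 600/well) and dye reagent are dispensed together. After 5 h at 37 C, 23 nL compound is pinned in. Plates stay at 37 C for 40 h with fluorescence read at 0h, 8h, 16h, 24h, 32h and 40h.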

[2] = qHTS RealTime-Glo MT Cell Viability Assay in HEK293 cells - 16 hour (AID 1224872); note: top concentration of the series differs between compounds; nearly all actives have a fitted effect of over 50% in size
In short: (§2)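 Quantitative high-throughput screen of the Tox21 10K library in HEK293: cells and RealTime-Glo reagents plated together, compound added at 5 h, luminescence monitored through 40 h at 37 C.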

[3] = qHTS RealTime-Glo MT Cell Viability Assay in HepG2 cells - 8 hour (AID 1224873); note: nearly all actives have a fitted effect of over 55% in size
In short: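 HepG2 cells mixed with RealTime-Glo MT reagents (NanoLuc plus cell-permeant prosubstrate) were seeded at 600 cells/well, incubated 5 h at 37 C/5% CO2, then pinned with compounds in DMSO; nonlytic luminescence tracked viability during 40 h treatment.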

[4] = qHTS RealTime-Glo MT Cell Viability Assay in HEK293 cells - 40 hour (AID 1224874); details: RealTime-Glo luminescence; max response: hits give low values; note: nearly all actives have a fitted effect of over 50% in size
In short: (§3)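 Real-time viability in HEK293: signal arises when living cells convert a prosubstrate for NanoLuc in the medium, so luminescence tracks viable cell number. Compound (23 nL, DMSO) added 5 h post-seeding; kinetic reads at 0–40 h, 37 C.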

[5] = A CellTox Green Cytotoxicity Assay to monitor cytotoxicity in HEK293 cells - 24 hour (AID 1224875); note: series mostly up to about 77 µM; nearly all actives have a fitted effect of over 45% in size
In short: as §1

[6] = A CellTox Green Cytotoxicity Assay to monitor cytotoxicity in HepG2 cells - 16 hour (AID 1224876); note: nearly all actives have a fitted effect of over 45% in size
In short: (§4)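 Cells and non-lytic dye reagent are dispensed together (600 HepG2 cells/well) and incubated 5 h before DMSO compound transfer. Kinetic fluorescence is then recorded in the same wells during 40 h at 37 C.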

[7] = qHTS RealTime-Glo MT Cell Viability Assay in HepG2 cells - 32 hour (AID 1224877); note: nearly all actives have a fitted effect of over 55% in size
In short: (§5)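 Compound treatment began 5 h after plating HepG2 cells (600/well) with NanoLuc luciferase and prosubstrate. Plates stayed at 37 C for 40 h; luminescence was captured at six time points, 0 h through 40 h.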

[8] = A CellTox Green Cytotoxicity Assay to monitor cytotoxicity in HepG2 cells - 24 hour (AID 1224878); note: nearly all actives have a fitted effect of over 45% in size
In short: as §4

[9] = A CellTox Green Cytotoxicity Assay to monitor cytotoxicity in HepG2 cells - 40 hour (AID 1224879); note: nearly all actives have a fitted effect of over 40% in size
In short: as §4

[10] = qHTS RealTime-Glo MT Cell Viability Assay in HEK293 cells - 0 hour (AID 1224880)
In short: as §3

[11] = A CellTox Green Cytotoxicity Assay to monitor cytotoxicity in HEK293 cells - 32 hour (AID 1224881); note: nearly all actives have a fitted effect of over 40% in size
In short: as §1

[12] = A CellTox Green Cytotoxicity Assay to monitor cytotoxicity in HepG2 cells - 0 hour (AID 1224882); note: nearly all actives have a fitted effect of over 35% in size
In short: as §4

[13] = A CellTox Green Cytotoxicity Assay to monitor cytotoxicity in HepG2 cells - 32 hour (AID 1224883); note: nearly all actives have a fitted effect of over 50% in size
In short: as §4

[14] = A CellTox Green Cytotoxicity Assay to monitor cytotoxicity in HEK293 cells - 8 hour (AID 1224884); note: nearly all actives have a fitted effect of over 35% in size
In short: as §1

[15] = qHTS RealTime-Glo MT Cell Viability Assay in HepG2 cells - 16 hour (AID 1224885); note: nearly all actives have a fitted effect of over 50% in size
In short: as §5

[16] = qHTS RealTime-Glo MT Cell Viability Assay in HEK293 cells - 8 hour (AID 1224887)
In short: as §3

[17] = A CellTox Green Cytotoxicity Assay to monitor cytotoxicity in HEK293 cells - 16 hour (AID 1224888); note: nearly all actives have a fitted effect of over 35% in size
In short: as §1

[18] = qHTS RealTime-Glo MT Cell Viability Assay in HepG2 cells - 0 hour (AID 1224889); note: nearly all actives have a fitted effect of over 50% in size
In short: as §5

[19] = A CellTox Green Cytotoxicity Assay to monitor cytotoxicity in HepG2 cells - 8 hour (AID 1224890); note: nearly all actives have a fitted effect of over 45% in size
In short: as §4

[20] = qHTS RealTime-Glo MT Cell Viability Assay in HEK293 cells - 24 hour (AID 1224886)
In short: as §2
% is set by controls: 0 for no effect and ±100 for the full control effect.

CCOC(=O)Oc1ccc(CCNC(=O)[C@H](CCSC)NC(C)=O)cc1OC(=O)OCC
inactive: Potency [1] | Potency [2] | Potency [3] | max response [4] 14.4% | Potency [5] | Potency [6] | Potency [7] | Potency [8] | Potency [9] | Potency [10] | Potency [11] | Potency [12] | Potency [13] | Potency [14] | Potency [15] | Potency [16] | Potency [17] | Potency [18] | Potency [19]

CCC(CO)(CO)CO
inactive: Potency [1] | Potency [2] | Potency [3] | max response [4] 5.95% | Potency [5] | Potency [6] | Potency [7] | Potency [8] | Potency [9] | Potency [10] | Potency [11] | Potency [12] | Potency [13] | Potency [14] | Potency [15] | Potency [16] | Potency [17] | Potency [18] | Potency [19]

CCCCCCCCCCCCCCCC(=O)OCC
inactive: Potency [1] | Potency [2] | Potency [3] | max response [4] 0.513% | Potency [5] | Potency [6] | Potency [7] | Potency [8] | Potency [9] | Potency [10] | Potency [11] | Potency [12] | Potency [13] | Potency [14] | Potency [15] | Potency [16] | Potency [17] | Potency [18] | Potency [19]

CC(=O)c1ccc[nH]1
inactive: Potency [1] | Potency [2] | Potency [3] | max response [4] -0.568% | Potency [5] | Potency [6] | Potency [7] | Potency [8] | Potency [9] | Potency [10] | Potency [11] | Potency [12] | Potency [13] | Potency [14] | Potency [15] | Potency [20] | Potency [16] | Potency [18] | Potency [19]

COc1cc(OC)c2ccc(=O)oc2c1
inactive: Potency [1] | Potency [2] | Potency [3] | max response [4] -23.1% | Potency [5] | Potency [6] | Potency [7] | Potency [8] | Potency [9] | Potency [10] | Potency [11] | Potency [12] | Potency [13] | Potency [14] | Potency [15] | Potency [20] | Potency [16] | Potency [19]

C/C(C=O)=C\c1ccccc1
inactive: Potency [1] | Potency [2] | Potency [3] | max response [4] 0.492% | Potency [5] | Potency [6] | Potency [7] | Potency [8] | Potency [9] | Potency [10] | Potency [12] | Potency [13] | Potency [14] | Potency [15] | Potency [20] | Potency [16] | Potency [17] | Potency [18]

O=C(O)/C=C/c1ccc(O)c(O)c1
inactive: Potency [1] | Potency [2] | Potency [3] | max response [4] -2.68% | Potency [5] | Potency [6] | Potency [7] | Potency [8] | Potency [9] | Potency [10] | Potency [11] | Potency [12] | Potency [13] | Potency [14] | Potency [15] | Potency [20] | Potency [16] | Potency [19]

CS(=O)(=O)c1ccc([C@@H](C[C@H]2CCC(=O)C2)C(=O)Nc2cnccn2)cc1Cl
inactive: Potency [1] | Potency [2] | Potency [3] | max response [4] 0.0186% | Potency [5] | Potency [6] | Potency [7] | Potency [8] | Potency [9] | Potency [10] | Potency [11] | Potency [12] | Potency [13] | Potency [14] | Potency [15] | Potency [20] | Potency [16] | Potency [17] | Potency [19]

Nc1ccn([C@H]2CS[C@@H](CO)O2)c(=O)n1
inactive: Potency [1] | Potency [2] | Potency [3] | max response [4] -7.77% | Potency [5] | Potency [6] | Potency [7] | Potency [8] | Potency [9] | Potency [10] | Potency [11] | Potency [12] | Potency [13] | Potency [14] | Potency [15] | Potency [16] | Potency [18] | Potency [19]

CC1=CC[C@@]23C[C@@H]1C(C)(C)[C@@H]2CC[C@H]3C
inactive: Potency [1] | Potency [2] | Potency [3] | max response [4] 1.49% | Potency [5] | Potency [6] | Potency [7] | Potency [11] | Potency [12] | Potency [14] | Potency [15] | Potency [20] | Potency [16] | Potency [17] | Potency [19]

CCCCCCC(O)CCCCCCCCCCC(=O)OC (stereo not given)
inactive: Potency [1] | Potency [2] | Potency [3] | max response [4] -16.2% | Potency [5] | Potency [6] | Potency [7] | Potency [8] | Potency [9] | Potency [10] | Potency [11] | Potency [12] | Potency [13] | Potency [14] | Potency [15] | Potency [20] | Potency [16] | Potency [18] | Potency [19]

COC(=O)CC(C(C)=O)C(=O)OC (stereo not given)
inactive: Potency [1] | Potency [2] | Potency [3] | max response [4] 9.23% | Potency [5] | Potency [6] | Potency [7] | Potency [8] | Potency [9] | Potency [10] | Potency [11] | Potency [12] | Potency [13] | Potency [14] | Potency [15] | Potency [16] | Potency [18] | Potency [19]

CC(C)(C)C(O)/C=C/c1ccc2c(c1)OCO2 (stereo not given)
inactive: Potency [1] | Potency [2] | Potency [3] | max response [4] 1.57% | Potency [5] | Potency [6] | Potency [7] | Potency [8] | Potency [9] | Potency [10] | Potency [11] | Potency [12] | Potency [13] | Potency [14] | Potency [15] | Potency [16] | Potency [17] | Potency [18]

CCCCCCCCCCCCCOC(=O)CCSCCC(=O)OCCCCCCCCCCCCC
inactive: cytotoxicity increase [1] 7.8% [at 15.8 µM] | activity change, negative = cytotoxicity [2] -1.74% [at 15.8 µM] | viability change, negative = cytotoxic [3] -12% [at 15.8 µM] | max response [4] -0.06% | activity change [5] 16% [at 15.8 µM, hits give high values] | cytotoxicity increase [6] -0.0072% [at 15.8 µM] | activity change, negative = cytotoxic [7] 0.647% [at 15.8 µM] | cytotoxicity [8] -0.358% [at 15.8 µM] | cytotoxicity increase [9] -4.11% [at 15.8 µM] | activity change, negative = cytotoxicity [10] -5.28% [at 15.8 µM] | cytotoxicity increase [11] 13.9% [at 15.8 µM] | cytotoxicity [12] 4.63% [at 15.8 µM] | cytotoxicity increase [13] -0.352% [at 15.8 µM] | cytotoxicity increase [14] 12.5% [at 15.8 µM] | activity change, negative = cytotoxic [15] -6.5% [at 15.8 µM] | activity change, negative = cytotoxicity [20] -2.9% [at 15.8 µM] | activity change, negative = cytotoxicity [16] -5.3% [at 15.8 µM] | activity change, negative = cytotoxicity [18] -15% [at 15.8 µM]
